Rows were chosen to be rich in hits. Some 7.1% of all compounds tested hit in one or more screens of this group.
ELG1 genotoxic = induces genotoxicity in HEK293T cells with luciferase-tagged ELG1 | 330,000 tested, 1.3% active | Potency, µM (titrated, usually from 46 µM), for inactives: at the top dose activity change, positive = activation, usual class: activators | HEK293T ELG1-luciferase reporter, luminescence, 16 h; note: % of control where 0% means no effect; nearly all actives have a fitted effect of over 60% in size
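ELG1-luciferase HEK293T cells, 2,000/well; compound pinned in; 16 hr, 37 °C, 5% CO2; ONE-Glo, 30 min RT; luminescence on CCD imager.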
ELG1 DNA repair = inhibitors of ELG1-dependent DNA repair in HEK293T cells. HEK293T ELG1-luciferase reporter, luminescence, 16 h; DNA damage induced by 5-fluorouridine. Potency, µM (top dose mostly 46.1 µM), for the others: at the top dose activity change, negative = inhibition, usual class: inhibitors. 330,000 tested, 2.3% active; note: % is set by controls: 0 for no effect and ±100 for the full control effect; nearly all actives have a fitted effect of over 55% in size
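Reporter activity after DNA damage by 5-fluorouridine is monitored. Compound-treated cells incubate 16 hr at 37 °C, then ONE-Glo is added for 30 min before luminescence reading.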
SW480 rerep = DNA re-replication induction in SW480 cells | SW480 DNA re-replication, Hoechst DNA content imaging, 48 h | Potency, µM (series often up to 46.1 µM), for the others: top-dose re-replication activation, hits mostly activators | 340,000 tested, 1.8% active | AID 624297; note: % of control where 0% means no effect; nearly all actives have a fitted effect of over 55% in size
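Readout is total intensity of Hoechst-stained nuclei, excited at 405 nm and collected at 500-530 nm. Compound treatment lasted 48 hr at 37 C in 5% CO2 before staining.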
p53 reactivation = mutant p53 re-activation in reporter cells. AID 504706. Potency, µM (doses to about 92.2 µM), for the others: top-dose activity change, positive = activation, hits mostly activators. 320,000 tested, 0.063% active. H1299 p53-A138V BP100-luciferase reporter, luminescence, 24 h; note: % of control where 0% means no effect; nearly all actives have a fitted effect of over 45% in size
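H1299 (p53-null), stable ts p53-A138V + BP100-Luc; 1000 cells/well, Opti-MEM/10% FBS; cpd 4 pt, 1:5; 24 h, 37 deg C, 5% CO2; detection reagent 10 min RT; luminescence.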
MCF10A rerep = DNA re-replication induction in MCF 10a cells. 350,000 tested, 2.9% active. MCF 10A DNA re-replication, Hoechst nuclear intensity, 48 h. Potency, µM (titrated, usually from 46.1 µM), for the others: top-dose activity, positive = re-replication, usual class: activators. AID 624296; note: % of control where 0% means no effect; nearly all actives have a fitted effect of over 50% in size
A-T KAP1 phos = potential ataxia-telangiectasia treatment; F2112 A-T fibroblasts, KAP-1 phosphorylation AlphaLISA; neocarzinostatin DNA damage 30 min before lysis; Potency, µM (highest dose often 57.5 µM), inactives show at the top dose activation, usual class: activators; 320,000 tested, 0.19% active; note: % of control where 0% means no effect; nearly all actives have a fitted effect of over 45% in size
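hTERT-immortalized A-T patient fibroblasts (F2112), 500 cells/well in OPTI-MEM, 1% FBS, got compounds for 60 min, then NCS for 30 min at 37C. Lysates were then assayed for phospho-KAP-1 by AlphaLISA (anti-pKAP1 donor, anti-KAP1 acceptor beads), 6 hr at 25C.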
An asterisk follows results filed as active; [ ] = another dose, or the depositor's remark. Calls come from the whole dose curve; as a rule, active = well fitted curve in the direction sought with a large enough effect; inconclusive = small, poorly fitted or top-dose-only effect, or another doubt; inactive = no such curve, though single readings can be large; an effect the other way counts as inactive or inconclusive. Potency is the fitted concentration of half-maximal effect.

Results for O=C(COc1ccc(C(=O)c2ccccc2)cc1)NCc1ccc(F)cc1 ?
ELG1 genotoxic: -3%; ELG1 DNA repair: inconclusive; SW480 rerep: 7.3µM*; p53 reactivation: inconclusive; MCF10A rerep: 4.1µM*; A-T KAP1 phos: 3%

Results for COc1ccc(C(=O)C(CCC(CNC(C)(C)C)C(=O)c2ccc(OC)cc2)CNC(C)(C)C)cc1 (stereo unspecified) ?
ELG1 genotoxic: -4%; ELG1 DNA repair: 8.2µM*; SW480 rerep: 2.9µM*; p53 reactivation: -15%; MCF10A rerep: 5.8µM*; A-T KAP1 phos: 18%

What do the screens show for `C=CCn1c(SC(F)F)nc2scc(-c3ccco3)c2c1=O`?
ELG1 genotoxic: inconclusive; ELG1 DNA repair: 25%; SW480 rerep: 20%; p53 reactivation: inconclusive; MCF10A rerep: 2.9µM*; A-T KAP1 phos: -3%

How did O=S1(=O)c2ccc(Br)cc2N2CC[C@H](C2)N1Cc1ccc(Cl)cc1 do in these assays?
SW480 rerep: 6.5µM*; MCF10A rerep: 3.3µM*

What do the screens show for `CCCN(Cc1ccccc1)C(=S)NC(=O)c1ccccc1[N+](=O)[O-]`?
ELG1 genotoxic: -4%; ELG1 DNA repair: inconclusive; SW480 rerep: -4%; p53 reactivation: -9%; MCF10A rerep: 3%; A-T KAP1 phos: -1%

How did Cc1nc2ccccc2c2oc(C(=O)Nc3ccc(C(C)C)cc3)cc12 do in these assays?
ELG1 genotoxic: -4%; ELG1 DNA repair: 23µM*; SW480 rerep: -3%; p53 reactivation: 1%; MCF10A rerep: inconclusive; A-T KAP1 phos: 3%

Results for Cc1cccc2cn[nH]c12 ?
ELG1 genotoxic: 7%; ELG1 DNA repair: 14%; SW480 rerep: 0%; p53 reactivation: 0%; MCF10A rerep: 0%; A-T KAP1 phos: 3%

Results for CCc1cccc(NC(=O)CSc2nc3c(c(=O)[nH]2)CCCC3)c1 ?
ELG1 genotoxic: 1%; ELG1 DNA repair: 8%; SW480 rerep: -1%; p53 reactivation: 1%; MCF10A rerep: -35%; A-T KAP1 phos: -18%

What do the screens show for `COc1ccc(/C=C2\CCc3c2nc2ccccc2c3C(=O)O)cc1OC`?
ELG1 genotoxic: 4.1µM*; ELG1 DNA repair: inconclusive; SW480 rerep: 4%; p53 reactivation: -1%; MCF10A rerep: inconclusive; A-T KAP1 phos: 21%

What do the screens show for `COc1ccc(N2CC(C(=O)Nc3nnc(SCC(=O)NCc4ccco4)s3)CC2=O)cc1` (stereo unspecified)?
ELG1 genotoxic: 5%; ELG1 DNA repair: 1%; SW480 rerep: -1%; p53 reactivation: 1%; MCF10A rerep: 5%; A-T KAP1 phos: -7%

Results for COc1ccc2c(c1)c(=O)c(C(=O)c1ccccc1)cn2Cc1ccccc1 ?
ELG1 genotoxic: 0%; ELG1 DNA repair: inconclusive; SW480 rerep: 16µM*; p53 reactivation: -9%; MCF10A rerep: inconclusive; A-T KAP1 phos: 15%

Results for CC(C)(C)c1ccc(NC(=O)c2ccc(=O)[nH]n2)cc1 ?
ELG1 genotoxic: inconclusive; ELG1 DNA repair: inconclusive; SW480 rerep: 1%; p53 reactivation: inconclusive; MCF10A rerep: -14%; A-T KAP1 phos: -30%

What do the screens show for `O=C(NNc1nc2ccc(Cl)cc2s1)c1cc(-c2cccs2)nc2ccccc12`?
ELG1 genotoxic: 1%; ELG1 DNA repair: inconclusive; SW480 rerep: inconclusive; p53 reactivation: -2%; MCF10A rerep: 18µM*; A-T KAP1 phos: -4%

How did Cc1ccc(NC(=O)CSc2ccccc2)cc1S(=O)(=O)N1CCOCC1 do in these assays?
ELG1 genotoxic: 1%; ELG1 DNA repair: -9%; SW480 rerep: -35%; p53 reactivation: 2%; MCF10A rerep: 5%; A-T KAP1 phos: 14%

How did O=C1CCCc2nc(N3CCc4ccccc43)ncc21 do in these assays?
ELG1 genotoxic: 3.3µM*; ELG1 DNA repair: inconclusive; SW480 rerep: -3%; p53 reactivation: inconclusive; MCF10A rerep: inconclusive; A-T KAP1 phos: 8%

Results for CN(C)C(CNC(=O)c1cccc(S(=O)(=O)NCc2ccccc2)c1)c1ccccc1 (stereo unspecified) ?
ELG1 genotoxic: 4%; ELG1 DNA repair: 0%; SW480 rerep: 6.5µM*; p53 reactivation: 1%; MCF10A rerep: inconclusive; A-T KAP1 phos: -9%

How did N=c1nc2n(cc1F)C1OC(CO)C(O)C1O2 (stereo unspecified) do in these assays?
SW480 rerep: inconclusive; MCF10A rerep: 12%

How did CCOC(=O)c1c2ccccc2[n+]([O-])n1[C@@H](C)C(N)=O do in these assays?
ELG1 genotoxic: 3%; ELG1 DNA repair: -1%; SW480 rerep: -6%; p53 reactivation: 1%; MCF10A rerep: -4%; A-T KAP1 phos: 4%

Results for CC(=O)c1ccc[n+](CC(=O)NC(C)c2ccccc2)c1 (stereo unspecified) ?
ELG1 genotoxic: 1%; ELG1 DNA repair: 0%; SW480 rerep: -5%; p53 reactivation: 0%; MCF10A rerep: 1%; A-T KAP1 phos: 7%

How did CCN(CC)C(=O)CSC1=C(C#N)C(c2ccco2)C(C(=O)OCCOC)=C(C)N1 (stereo unspecified) do in these assays?
ELG1 genotoxic: 0%; ELG1 DNA repair: inconclusive; SW480 rerep: -5%; p53 reactivation: -6%; MCF10A rerep: inconclusive; A-T KAP1 phos: 6%

What do the screens show for `CCOc1ccc2[nH]c(C(=O)N/N=C/c3ccccc3OC)cc2c1`?
ELG1 genotoxic: -4%; ELG1 DNA repair: inconclusive; SW480 rerep: 15µM*; p53 reactivation: -2%; MCF10A rerep: 5.2µM*; A-T KAP1 phos: 19%

Results for C=CC(C)(C)c1c(O)c(CC=C(C)C)c(O)c2c(=O)c3ccc(O)c(O)c3oc12 ?
SW480 rerep: inconclusive; MCF10A rerep: 23µM*

Results for O=C(CCC(=O)c1ccc(Cl)s1)Nc1ncccc1O ?
ELG1 genotoxic: 6%; ELG1 DNA repair: inconclusive; SW480 rerep: inconclusive; p53 reactivation: 18%; MCF10A rerep: 2%; A-T KAP1 phos: -1%
